Source: PubChem
Compounds with a hit are over-represented: about 1.6% of the library has one in this group of screens.
FUS suppressor = suppressors of FUS proteinopathy in yeast; S. cerevisiae FUS-expressing, growth rescue, OD600, 24 h; Potency, µM (series often up to 76.6 µM), usual class: activators; AID 1347120; 390,000 compounds, 0.24% hits;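 also: plate controls were DMSO vehicle for no effect and reference control for full effect; nearly all actives have a fitted effect of over 55% in size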
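Steps: raffinose overnight preculture; dilution to OD 0.005 in 2% galactose minimal medium; compound addition (concentration series); 24hr at 30C, 99% humidity; absorbance read at 600 nm.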
12-LOX inh = ALOX12 (human) lipoxygenase inhibition; P18054; purified 12hLO, xylenol orange hydroperoxide absorbance; Potency, µM (series often up to 108 µM), without a hit: top-dose activity change, negative = inhibition, actives largely listed as inhibitors; 580,000 compounds, 1.1% hits; also: % is scaled to controls: 0 for no effect and ±100 for the full control effect
Target sequence (P18054 whole entry, looked up): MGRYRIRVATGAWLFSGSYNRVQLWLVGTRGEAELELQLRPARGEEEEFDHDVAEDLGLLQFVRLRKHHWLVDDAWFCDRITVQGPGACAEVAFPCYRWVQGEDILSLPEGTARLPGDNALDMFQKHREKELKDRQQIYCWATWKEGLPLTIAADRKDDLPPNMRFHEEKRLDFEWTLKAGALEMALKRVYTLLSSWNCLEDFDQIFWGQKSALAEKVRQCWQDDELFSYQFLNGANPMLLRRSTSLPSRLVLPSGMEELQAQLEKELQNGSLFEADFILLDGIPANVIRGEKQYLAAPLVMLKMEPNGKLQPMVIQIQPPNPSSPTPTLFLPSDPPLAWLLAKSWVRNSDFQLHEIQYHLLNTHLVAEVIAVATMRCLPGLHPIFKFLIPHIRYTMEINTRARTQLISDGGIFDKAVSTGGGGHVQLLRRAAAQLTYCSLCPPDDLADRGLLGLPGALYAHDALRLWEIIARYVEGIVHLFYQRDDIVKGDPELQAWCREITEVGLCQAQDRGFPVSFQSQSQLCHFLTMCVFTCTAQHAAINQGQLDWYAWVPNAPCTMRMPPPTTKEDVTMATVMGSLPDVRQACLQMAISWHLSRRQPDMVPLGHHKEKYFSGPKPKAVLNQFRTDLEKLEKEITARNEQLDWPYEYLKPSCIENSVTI
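Purified human 12hLO at 150 nM in 25 mM Hepes, 0.01% Triton X-100, pH 7.0, preincubated 15 min at room temperature with compound. Reaction started with 40 uM arachidonic acid, 30 min at room temperature. Hydroperoxide measured by Fe-xylenol orange, 573/405 nm absorbance ratio.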
gsp antag = antagonizes gsp, the McCune-Albright syndrome mutation; Potency, µM (doses to about 76.9 µM), for inactives: top-dose activity change, negative = inhibition, usual class: inhibitors; gsp-mutant cells, cAMP HTRF, 30 min; 340,000 compounds, 0.4% hits; calls by dose curve; cell line not stated here;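 also: intracellular cAMP measured with PDE inhibitor Ro 20-1724 present during compound exposure; % is scaled to controls: 0 for no effect and ±100 for the full control effect; nearly all actives have a fitted effect of over 65% in size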
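Measurement of cellular cAMP by homogeneous time-resolved fluorescence following a 30 min compound exposure at 37C. The PDE inhibitor […] was present throughout; the assay buffer was DPBS with 0.05% BSA and 0.005% Tween 20.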
Mito fusion act = mitochondrial division inhibition or fusion activation | AID 485298 | 320,000 compounds, 0.23% hits | S. cerevisiae fusion-defective mutant growth rescue, CellTiterGlo 48 h | Potency, µM (doses to about 46.1 µM), for the others: top-dose growth rescue (activation), hits mostly activators; also: % of control where 0% means no effect; nearly all actives have a fitted effect of over 45% in size
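Growth-rescue viability read-out: after 48 h at the non-permissive 37C in glycerol/ethanol YPEG, yeast mitochondrial fusion mutants are measured by CellTiterGlo luminescence; compounds (23 nl pinned per well) restoring growth score as division inhibitors or fusion activators.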
gsp agonist = agonists of gsp mutant (McCune-Albright syndrome); 340,000 compounds, 0.13% hits; gsp mutant cells, cAMP HTRF, 30 min; AID 624287; Potency, µM (series often up to 76.9 µM), for the others: at the highest dose activation (cAMP increase), most hits filed as activators; active = well fitted activation curve with a large enough effect; inconclusive = small, poorly fitted or top-dose-only effect, or another doubt; inactive = no such curve, though single readings can be large or run the other way; cell line not stated here;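 also: phosphodiesterase inhibitor Ro 20-1724 added with compounds to block cAMP breakdown; nearly all actives have a fitted effect of over 60% in size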
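Cells stably selected in G418 were plated at 2000/well, grown 16-24 hr, then given compounds in DMSO with the PDE inhibitor […] (300 uM solution added) for 30 min at 37C; cAMP was read by HTRF.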
The depositor's hits bear a star; i = inactive; ? = inconclusive; . = no result shown; ! = a repeat was not active; [ ] = remark or other dose. Unless noted, calls follow the shape of the dose curve; as a rule, active = well fitted curve in the direction sought with a large enough effect; inconclusive = small, poorly fitted or top-dose-only effect, or another doubt; inactive = no such curve, though single readings can be large; an effect the other way counts as inactive or inconclusive. Potency is read from the fitted curve at half-maximal effect.

SMILES	FUS suppressor	12-LOX inh	gsp antag	Mito fusion act	gsp agonist
COc1cc(/C=C(\C#N)C(=O)c2ccc(O)c(O)c2)cc(I)c1O	i	?	-29%	23µM*!	.
COc1ccc(OC)c(/C=C/C(=O)c2cc3ccccc3o2)c1	.	12%	.	.	.
O=C(c1ccccc1Cl)N1CCc2nc(-c3ccc(Cl)cc3)nc(-c3ccccc3)c2C1	.	-4%	.	.	.
c1cncc(CNc2nc(-c3ccc4c(c3)OCO4)nc3ccccc23)c1	.	-29%	.	.	.
CN/N=C/c1ccc(C#N)cc1	i	3%	-1%	-3%	7%
CCOc1ccccc1NC(=O)c1cc(-c2ccco2)nc2ccccc12	.	11µM*	.	.	.
C=CC[C@H]1CC=C[C@H](CC=C)[N+]1(C)C	.	7.1µM*!	.	.	.
CC1CCc2c(sc3ncnc(OCC(=O)NC(=O)Nc4ccc5c(c4)OCCO5)c23)C1 (configuration not stated)	.	-1%	.	.	.
Cc1cc(C(C)(C)C)cc(C)c1Cn1c2[n+](c3ccc(C(F)(F)F)cc31)CCCCC2	i	35µM*	5%	-4%	0%[15.4 µM]
Cc1nc2ccc(S(=O)(=O)Nc3ccc(-c4nc5cccnc5s4)cc3)cc2s1	i	-10%	?	?	-10%
CCn1c(-c2ccc3ncccc3c2)n[nH]c1=S	i	?	-4%	-3%	27%
Cc1ccncc1-c1c(C)nn2c1N(Cc1ccc(C(=O)O)cc1)CCC2	.	16µM*	.	.	.
CCc1ccc(C(=O)NCc2ccnc(N3CCN(C)CC3)c2)s1	.	3%	.	.	.
COc1cccc(CN2CC(C(=O)NCc3cccc(Cl)c3)CCC2=O)c1 (configuration not stated)	i	10%	17%	2%	?
COc1ccc(Nc2cc(C)c3ccccc3n2)cc1	i	?	-18%	?	?
O=C1C=C(c2ccccc2)C/C1=C\c1ccccc1	.	-15%	.	.	.
Cc1cc(/C=C2\SC(=S)N(C)C2=O)c(C)n1-c1ccc(O)cc1	i	?	?	-23%	29%
COc1ccc(-n2c(=S)[nH]c3cc(C(=O)NCc4cccnc4)ccc3c2=O)c(OC)c1	?	-21%	-11%	-1%	13%
c1ccc(-c2nc(NCc3cccnc3)c3ccccc3n2)cc1	i	-11%	-28%	2%	18%
COc1cccc(-n2nc(C(=O)Nc3cc(OC)c(OC)c(OC)c3)c3ccccc3c2=O)c1	.	8%	.	.	.
COc1ccc(-c2ccnc3nc(CC(C)C)nn23)cc1OC	.	50%	.	.	.
COc1ccccc1OCC(=O)Nc1ccc(N2CCCCC2)cc1	i	?	-7%	5%	3%
Cc1nnc(SCC(=O)Nc2cc(-c3cc(C)c(C)cc3C)nn2-c2ccccc2)s1	25µM*	-7%	?	?	7%
Clc1ccc(CSc2nccn2C2CC2)c2ncccc12	.	-14%	.	.	.
O=C(CCCN1C(=O)/C(=C/c2cccs2)SC1=S)Nc1cccc(O)c1	i	-14%	45µM*	-5%	-14%
SMILES	FUS suppressor	12-LOX inh	gsp antag	Mito fusion act	gsp agonist
CC1CCCC(NC(=O)c2ccc3c(Cl)c4c(nc3c2)CCC4)C1C (configuration not stated)	.	-28%	.	.	.
Cc1ccc(NC(=S)NNc2ccc([N+](=O)[O-])cc2S(=O)(=O)Nc2ccccc2C(=O)O)cc1C	.	10µM*	-9%	11%	27%
CN(C)c1ccc(N/C=C/C(=O)C(C)(C)C)cc1	?	?	35µM*	-5%	-3%
COc1ccc(CCNC(=S)Nc2ccc(C(C)C)cc2)cc1	?	40µM*	-13%	15%	2%
O=C(C1=C(O)C(=O)N(Cc2ccco2)C1c1cccnc1)c1cc2ccccc2o1 (configuration not stated)	?	?	4%	-4%	13µM*
CN(CC(=O)NC1CC1)c1nc(-c2cccs2)nc2ccccc12	.	24%	.	.	.
COc1cc(C(C)=O)ccc1OCC(=O)Nc1ccc(C)c(S(=O)(=O)N2CCCCCC2)c1	?	408%	32µM*	11%	4%
CCOC(=O)c1c(-c2ccc(F)cc2)csc1NC(=O)C1CC=CCC1C(=O)O (configuration not stated)	i	?	-21%	-6%	25%
COc1ccc(C)cc1S(=O)(=O)n1cc(C)nc1-c1ccccc1	.	-12%	.	.	.
CCCC(=O)NC(c1ccc(C)cc1)c1ccc2cccnc2c1O (configuration not stated)	i	.	-3%	0%	-15%
Cc1sc(-n2c(C)cc(/C=C3\SC(=S)NC3=O)c2C)c(C#N)c1C	16µM*	?	-39%	-2%	10%
CCN1CCN(C(=O)C2CC(C)=C(C)CC2C(=O)O)CC1 (configuration not stated)	.	5%	.	.	.
CCN(CC)S(=O)(=O)c1ccc(O)c(NC(=O)c2cc(-c3cc(OC)c(OC)c(OC)c3)nc3ccccc23)c1	i	.	35µM*	7%	?
COC(=O)CN1C(=O)N/C(=C/c2ccc(C)o2)C1=O	i	?	-16%	20%	0%[15.4 µM]
CCOC(=O)C1=C(C)NC(=O)CC1C(=O)Nc1cc(Cl)cc(Cl)c1 (configuration not stated)	.	16µM*	.	.	.
Cc1cc(C(=O)CSc2nc3ccccc3c(=O)[nH]2)c(C)n1CC1CCCO1 (configuration not stated)	i	?	35µM*	25%	6%[15.4 µM]
Cc1cc(SCC(=O)N/N=C/c2ccc(O)cc2O)nc2ccccc12	?	6%	35µM*	0%	?
CN(CC(=O)Nc1ccc(Cl)c(Cl)c1)C(=O)c1ccc2ccccc2c1	.	1%	.	.	.
CCc1ccc(C2C(C#N)=C(N)SC(N)=C2C#N)cc1	?	?	-19%	10%	40µM*
O=C1Nc2ccccc2CN(Cc2ccc(Cl)cc2)C12CCNC2 (configuration not stated)	.	20µM*	.	.	.
COc1ccccc1OCCCCCc1c(C)n[nH]c1C	i	?	35µM*	-6%	-13%
O=C(Nc1ccc([N+](=O)[O-])cc1Cl)c1cc(Cl)ccc1O	i	?	2µM*	18%	.
CCOC(=O)CSC1=NC(=O)/C(=C/c2ccc(Br)cc2)S1	i	40µM*	?	-19%	19%[15.4 µM]
COc1cccc(Nc2nc(-c3ccccc3)cs2)c1	.	1µM*	.	.	.
N#Cc1cc(C(=O)c2ccccc2OCC(=O)Nc2ccc(F)cc2)cn(C2CCCCC2)c1=O	.	0%	.	.	.
COc1ccc(OCC(=O)NNC(=O)C2CCN(c3ncnc4sc(C)c(C)c34)CC2)cc1	i	23%	?	1%	-25%
CC(C)c1ccc(CNCCCSc2ncccn2)cc1	i	25µM*	8%	-4%	-5%
C/C(=N/Nc1ccccc1)c1ccc(Cl)s1	.	5µM*	.	.	.
